# From PubChem BioAssay AID1159580 (chemical genetic matrix, 2015)
# The campaign covered roughly 5,500 compounds. About 2,000 (36%) were called active. About 18% were inconclusive and are not listed. This is one part of the list. Values without a mark were called inactive. Rule as the data show it: active = normalized growth mostly below about 0.91 (no sharp cut-off); inconclusive = no clear call, values can overlap the other calls; inactive = mostly above about 0.92.
# Assay: chemical genetic growth profiling, strain panel (AID 1159580);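 also: tested at 20 µM; growth read once vehicle control cultures reached saturation at 30 °C; 1 = growth at the plate median or of vehicle wells; lower values mean less growth of the strain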
# Conditions: S. cerevisiae deletion strains, growth OD
smiles,measurement,setting,value
CC1(C)CC[C@@]2(C(=O)O)C(C1)C1=CCC3[C@@]4(C)CC[C@H](O)C(C)(C)C4CC[C@@]3(C)[C@]1(C)C[C@@H]2O (stereo not given in full),normalized growth,"locus YAL013W, strain DEP1, active compounds read low",1.02
same,normalized growth,"locus YAL021C, strain ccr4, active compounds read low",1.01
same,normalized growth,"locus YAL026C, strain drs2, active compounds read low",1.01
same,normalized growth,"locus YAL030W, strain snc1, active compounds read low",1.01
same,normalized growth,"locus YBL061C, strain skt5, active compounds read low",1.03
same,normalized growth,"locus YBR009C, strain hhf1, active compounds read low",1.01
same,normalized growth,"locus YBR021W, strain FUR4, active compounds read low",0.996
same,normalized growth,"locus YBR023C, strain chs3, active compounds read low",1.02
same,normalized growth,"locus YBR171W, strain sec66, active compounds read low",1.02
same,normalized growth,"locus YBR229C, strain ROT2, active compounds read low",1.03
same,normalized growth,"locus YBR231C, strain swc5, active compounds read low",1.03
same,normalized growth,"locus YBR279W, strain paf1, active compounds read low",1.02
same,normalized growth,"locus YCL011C, strain gbp2, active compounds read low",1.02
same,normalized growth,"locus YCL016C, strain dcc1, active compounds read low",1.02
same,normalized growth,"locus YCL029C, strain bik1, active compounds read low",0.992
same,normalized growth,"locus YCL061C, strain MRC1, active compounds read low",1.01
same,normalized growth,"locus YCL069W, strain vba3, active compounds read low",1.01
same,normalized growth,"locus YCR088W, strain abp1, active compounds read low",1.01
same,normalized growth,"locus YDL005C, strain med2, active compounds read low",1.01
same,normalized growth,"locus YDL035C, strain GPR1, active compounds read low",1
same,normalized growth,"locus YDL040C, strain nat1, active compounds read low",1.02
same,normalized growth,"locus YDL074C, strain BRE1, active compounds read low",1
same,normalized growth,"locus YDL101C, strain DUN1, active compounds read low",0.827 (active)
same,normalized growth,"locus YDL185W, strain tfp1, active compounds read low",1.02
same,normalized growth,"locus YDL192W, strain arf1, active compounds read low",1.05
same,normalized growth,"locus YDR001C, strain nth1, active compounds read low",1.01
same,normalized growth,"locus YDR069C, strain doa4, active compounds read low",1.05
same,normalized growth,"locus YDR101C, strain arx1, active compounds read low",1.02
same,normalized growth,"locus YDR137W, strain rgp1, active compounds read low",0.828 (active)
same,normalized growth,"locus YDR150W, strain NUM1, active compounds read low",1.03
same,normalized growth,"locus YDR159W, strain sac3, active compounds read low",0.953
same,normalized growth,"locus YDR162C, strain NBP2, active compounds read low",1.01
same,normalized growth,"locus YDR195W, strain ref2",0.952
same,normalized growth,"locus YDR297W, strain sur2, active compounds read low",1.01
same,normalized growth,"locus YDR318W, strain mcm21, active compounds read low",1.03
same,normalized growth,"locus YDR334W, strain swr1, active compounds read low",1.01
same,normalized growth,"locus YDR335W, strain msn5, active compounds read low",1.02
same,normalized growth,"locus YDR388W, active compounds read low",1.03
same,normalized growth,"locus YDR392W, strain spt3, active compounds read low",1.01
same,normalized growth,"locus YDR502C, strain sam2, active compounds read low",1.05
same,normalized growth,"locus YEL003W, strain gim4, active compounds read low",1.03
same,normalized growth,"locus YEL037C, strain rad23, active compounds read low",1.02
same,normalized growth,"locus YEL061C, strain CIN8 (second series), active compounds read low",1.02
same,normalized growth,"locus YEL061C, strain CIN8, active compounds read low",1.02
same,normalized growth,"locus YER015W, strain faa2, active compounds read low",1.03
same,normalized growth,"locus YER016W, strain bim1, active compounds read low",1
same,normalized growth,"locus YER110C, active compounds read low",1.03
same,normalized growth,"locus YER111C, strain swi4, active compounds read low",1.01
same,normalized growth,"locus YER155C, strain BEM2 (second series), active compounds read low",1
same,normalized growth,"locus YER155C, strain BEM2, active compounds read low",1.03
same,normalized growth,"locus YER167W, strain BCK2, active compounds read low",1.04
same,normalized growth,"locus YFR010W, strain ubp6, active compounds read low",1.04
same,normalized growth,"locus YGL078C, strain dbp3, active compounds read low",1.03
same,normalized growth,"locus YGL086W, strain mad1, active compounds read low",1.22 [resistant] (active)
same,normalized growth,"locus YGL167C, strain pmr1, active compounds read low",1.01
same,normalized growth,"locus YGL173C, strain kem1, active compounds read low",1.01
same,normalized growth,"locus YGL227W, strain vid30, active compounds read low",1.01
same,normalized growth,"locus YGL240W, strain doc1, active compounds read low",1
same,normalized growth,"locus YGL248W, strain PDE1, active compounds read low",1.02
same,normalized growth,"locus YGL253W, strain hxk2, active compounds read low",1.02
same,normalized growth,"locus YGR078C, strain PAC10, active compounds read low",1.05
same,normalized growth,"locus YGR135W, strain pre9, active compounds read low",1.05
same,normalized growth,"locus YGR252W, strain gcn5, active compounds read low",1.07
same,normalized growth,"locus YHR013C, strain ard1, active compounds read low",1.1
same,normalized growth,"locus YHR027C, strain rpn1, active compounds read low",1.02
same,normalized growth,"locus YHR030C, strain SLT2, active compounds read low",1.04
same,normalized growth,"locus YHR079C, strain IRE1 (second series), active compounds read low",1.01
same,normalized growth,"locus YHR094C, strain hxt1, active compounds read low",1.02
same,normalized growth,"locus YHR129C, strain ARP1, active compounds read low",1.04
same,normalized growth,"locus YHR142W, strain chs7, active compounds read low",1.03
same,normalized growth,"locus YHR200W, strain rpn10, active compounds read low",1.04
same,normalized growth,"locus YIL066C, strain RNR3, active compounds read low",1.05
same,normalized growth,"locus YIL073C, strain SPO22, active compounds read low",1.15
same,normalized growth,"locus YIL125W, strain kgd1, active compounds read low",1.02
same,normalized growth,"locus YIR030C, strain dcg1, active compounds read low",1.1 [resistant] (active)
same,normalized growth,"locus YJL092W, strain hpr5, active compounds read low",1.01
same,normalized growth,"locus YJL095W, strain BCK1 (second series), active compounds read low",1.01
same,normalized growth,"locus YJL095W, strain BCK1, active compounds read low",0.973
same,normalized growth,"locus YJL115W, strain asf1, active compounds read low",1.02
same,normalized growth,"locus YJL129C, strain trk1, active compounds read low",1.02
same,normalized growth,"locus YJL134W, strain LCB3, active compounds read low",1.02
same,normalized growth,"locus YJL154C, strain vps35, active compounds read low",1
same,normalized growth,"locus YJL164C, strain tpk1, active compounds read low",1.03
same,normalized growth,"locus YJL166W, strain qcr8, active compounds read low",1.01
same,normalized growth,"locus YJL168C, strain set2, active compounds read low",1.04
same,normalized growth,"locus YJL187C, strain SWE1 (second series), active compounds read low",1.02
same,normalized growth,"locus YJL187C, strain SWE1, active compounds read low",1.01
same,normalized growth,"locus YJR043C, strain POL32, active compounds read low",1.02
same,normalized growth,"locus YKL009W, strain mrt4, active compounds read low",1.16 [resistant] (active)
same,normalized growth,"locus YKL068W, active compounds read low",1.19 [resistant] (active)
same,normalized growth,"locus YKL085W, strain MDH1 (second series), active compounds read low",1.24 [resistant] (active)
same,normalized growth,"locus YKL085W, strain MDH1, active compounds read low",1.24 [resistant] (active)
same,normalized growth,"locus YKL160W, strain elf1, active compounds read low",0.995
same,normalized growth,"locus YKL190W, strain CNB1, active compounds read low",1.03
same,normalized growth,"locus YKR001C, strain vps1, active compounds read low",1.03
same,normalized growth,"locus YKR026C, strain gcn3, active compounds read low",0.988
same,normalized growth,"locus YKR091W, strain srl3, active compounds read low",1.01
same,normalized growth,"locus YLL001W, strain dnm1, active compounds read low",1.02
same,normalized growth,"locus YLL026W, active compounds read low",1.01
same,normalized growth,"locus YLL041C, strain sdh2, active compounds read low",1.01
same,normalized growth,"locus YLR027C, strain aat2, active compounds read low",1.02
same,normalized growth,"locus YLR039C, strain RIC1, active compounds read low",0.866
same,normalized growth,"locus YLR058C, strain SHM2, active compounds read low",1.03
same,normalized growth,"locus YLR102C, strain apc9, active compounds read low",1.02
same,normalized growth,"locus YLR221C, strain rsa3, active compounds read low",1.02
same,normalized growth,"locus YLR258W, strain gsy2, active compounds read low",1.01
same,normalized growth,"locus YLR262C, strain YPT6 (second series), active compounds read low",0.871
same,normalized growth,"locus YLR262C, strain YPT6, active compounds read low",0.827
same,normalized growth,"locus YLR268W, strain sec22, active compounds read low",1.01
same,normalized growth,"locus YLR320W, strain mms22, active compounds read low",1.02
same,normalized growth,"locus YLR330W, strain CHS5, active compounds read low",1.03
same,normalized growth,"locus YLR342W, strain FKS1 (second series), active compounds read low",0.97
same,normalized growth,"locus YLR342W, strain FKS1, active compounds read low",1.02
same,normalized growth,"locus YLR357W, strain rsc2, active compounds read low",1
same,normalized growth,"locus YLR370C, strain arc18, active compounds read low",1.02
same,normalized growth,"locus YLR371W, strain rom2, active compounds read low",1.01
same,normalized growth,"locus YLR384C, strain iki3, active compounds read low",1.02
same,normalized growth,"locus YLR418C, strain cdc73, active compounds read low",1.19 [resistant] (active)
same,normalized growth,"locus YML016C, strain PPZ1, active compounds read low",1.03
same,normalized growth,"locus YML032C, strain rad52, active compounds read low",1.02
same,normalized growth,"locus YML120C, strain ndi1, active compounds read low",1.02
same,normalized growth,"locus YML124C, strain tub3, active compounds read low",1.05
same,normalized growth,"locus YMR058W, strain fet3, active compounds read low",1.03
same,normalized growth,"locus YMR078C, strain ctf18, active compounds read low",1.03
same,normalized growth,"locus YMR125W, strain sto1, active compounds read low",1.03
same,normalized growth,"locus YMR129W, active compounds read low",1.02
same,normalized growth,"locus YMR205C, strain PFK2, active compounds read low",0.984
same,normalized growth,"locus YMR223W, strain ubp8, active compounds read low",1.01
same,normalized growth,"locus YMR231W, strain pep5, active compounds read low",1.01
same,normalized growth,"locus YMR307W, strain GAS1, active compounds read low",0.909
same,normalized growth,"locus YNL067W, strain RPL9B, active compounds read low",1.02
same,normalized growth,"locus YNL071W, strain lat1, active compounds read low",1.01
same,normalized growth,"locus YNL128W, strain TEP1, active compounds read low",0.874
same,normalized growth,"locus YNL153C, strain GIM3, active compounds read low",1.02
same,normalized growth,"locus YNL209W, strain ssb2, active compounds read low",1.03
same,normalized growth,"locus YNL233W, strain BNI4, active compounds read low",1.03
same,normalized growth,"locus YNL248C, strain rpa49, active compounds read low",1.01
same,normalized growth,"locus YNL250W, strain rad50, active compounds read low",1.04
same,normalized growth,"locus YNL271C, strain bni1, active compounds read low",1.02
same,normalized growth,"locus YNL298W, strain CLA4, active compounds read low",1.02
same,normalized growth,"locus YNL307C, strain MCK1, active compounds read low",1.05
same,normalized growth,"locus YNL322C, strain KRE1 (second series), active compounds read low",0.998
same,normalized growth,"locus YNR049C, strain mso1, active compounds read low",1.01
same,normalized growth,"locus YNR052C, strain pop2, active compounds read low",1.03
same,normalized growth,"locus YOL006C, strain TOP1, active compounds read low",1.17
same,normalized growth,"locus YOL012C, strain htz1",1.06
same,normalized growth,"locus YOL147C, strain pex11, active compounds read low",1.03
same,normalized growth,"locus YOR001W, strain rrp6, active compounds read low",1
same,normalized growth,"locus YOR061W, strain CKA2, active compounds read low",1
same,normalized growth,"locus YOR069W, strain VPS5, active compounds read low",1.01
same,normalized growth,"locus YOR070C, strain gyp1, active compounds read low",1.03
same,normalized growth,"locus YOR080W, strain dia2, active compounds read low",1.01
same,normalized growth,"locus YOR083W, strain WHI5, active compounds read low",0.996
same,normalized growth,"locus YOR106W, strain vam3, active compounds read low",1
same,normalized growth,"locus YOR136W, strain idh2, active compounds read low",1.04
same,normalized growth,"locus YOR144C, strain elg1, active compounds read low",1.03
same,normalized growth,"locus YOR184W, strain ser1, active compounds read low",1
same,normalized growth,"locus YOR265W, strain rbl2, active compounds read low",1.03
same,normalized growth,"locus YOR270C, strain vph1, active compounds read low",1.11
same,normalized growth,"locus YOR290C, strain snf2, active compounds read low",0.991
same,normalized growth,"locus YOR316C, strain cot1, active compounds read low",1.03
same,normalized growth,"locus YPL051W, strain arl3, active compounds read low",0.99
same,normalized growth,"locus YPL078C, strain atp4, active compounds read low",1.02
same,normalized growth,"locus YPL106C, strain sse1, active compounds read low",1.03
same,normalized growth,"locus YPL240C, strain hsp82, active compounds read low",1.01
same,normalized growth,"locus YPR119W, strain clb2, active compounds read low",1.03
same,normalized growth,"locus YPR141C, strain kar3, active compounds read low",1.05
same,normalized growth,"locus YPR163C, strain tif3, active compounds read low",1.05
same,normalized growth,"locus YPR167C, strain met16, active compounds read low",1.04
same,normalized growth,"strain wtn01, active compounds read low",1.05
